Source: PubChem BioAssay (NCI)
Compounds without any hit were thinned out: in the full panel of roughly 79,000, 15% have a hit. Rule as the data show it: active = growth inhibition above about 70%; inactive = the rest.

Assays:
[1] = NCI Yeast Anticancer Drug Screen. Data for the rad50 strain (AID 155);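 also: 0% = growth of vehicle-only cultures of the same strain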; conditions: S. cerevisiae rad50 strain growth inhibition; at 50.0 µM; active compounds read high
Outline: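 DNA repair mutant yeast, compound exposure, growth read-out; inhibition is taken relative to vehicle.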

[2] = NCI Yeast Anticancer Drug Screen. Data for the mec2-1 strain (AID 157); conditions: S. cerevisiae mec2-1 strain, at 50.0 µM, active compounds read high
Outline: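 Mutant yeast (mec2-1) grown with compound; growth inhibition relative to vehicle control reported.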

[3] = NCI Yeast Anticancer Drug Screen. Data for the sgs1 mgt1 strain (AID 161);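 also: 0% = growth of cultures given vehicle only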; conditions: S. cerevisiae sgs1 mgt1 strain, at 50.0 µM, active compounds read high
Outline: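 Growth of a repair-deficient yeast mutant was monitored after compound treatment and expressed as inhibition relative to vehicle-treated cultures.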

[4] = NCI Yeast Anticancer Drug Screen. Data for the cln2 rad14 strain (AID 165);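 also: 0% = growth equal to vehicle treated cultures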; conditions: S. cerevisiae cln2 rad14 strain, at 50.0 µM, active compounds read high
Outline: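 Readout is yeast growth inhibition versus vehicle-treated controls, using a strain with cln2 and rad14 alterations exposed to compound.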

[5] = NCI Yeast Anticancer Drug Screen. Data for the bub3 strain (AID 167); conditions: S. cerevisiae bub3 mutant strain, at 50.0 µM, active compounds read high
Outline: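 In this screen, a yeast mutant lacking normal mitotic checkpoint function is challenged with compound. Relative growth versus vehicle gives the inhibition value.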

[6] = NCI Yeast Anticancer Drug Screen. Data for the mlh1 rad18 strain (AID 175); conditions: S. cerevisiae mlh1 rad18 strain growth inhibition; at 50.0 µM; active compounds read high
Outline: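 Genetically defined yeast (DNA repair-deficient) exposed to compounds; growth inhibition determined relative to vehicle.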

Measured: growth inhibition

CSCCC(NC(c1ccccc1)c1ccccc1)[P+](=O)O (stereo unspecified)
inactive: [1] -53.4% | [2] -44.8% | [3] -37.5% | [4] -5.15% | [5] -3.65% | [6] -40.1%

COc1cc2c(cc1OC)CN1CCc3ccccc3CC1C2 (stereo unspecified)
inactive: [1] 15.3% | [2] -73.3% | [3] -16.8% | [4] -5.1% | [5] -33.5% | [6] -33.7%

CC1=NCC(C)S1 (stereo unspecified)
inactive: [1] -3.3% | [2] -9.95% | [3] 7% | [4] -6.05% | [5] -9.3% | [6] -5.75%

N#CC(C(=O)CCC(=O)C(C#N)c1c(Cl)cccc1Cl)c1c(Cl)cccc1Cl (stereo unspecified)
inactive: [1] -18.3% | [2] 7.3% | [3] -12.5% | [4] -41.5% | [5] 6.55% | [6] -11.1%

CC(C)OC(=O)Oc1ccc(Cl)cc1
inactive: [1] 6.05% | [2] -13.1% | [3] 7.4% | [4] -46.1% | [5] -11.8% | [6] 9.8%

CC(=O)c1cc2c(cc1C)C(C)CCC2(C)C (stereo unspecified)
inactive: [1] -7% | [2] -29.4% | [3] -9.6% | [4] -6.1% | [5] 1.9% | [6] -22.5%

[O-][n+]1c2ccccc2nn1-c1ccccc1
inactive: [1] -9.1% | [2] -4.25% | [3] -2.65% | [4] -21.4% | [5] -7.2% | [6] -13.8%

CC(CCC(=O)O)C1CCC2C3CCC4CC(OC=O)CCC4(C)C3CC(=O)C12C (stereo unspecified)
inactive: [1] -5.9% | [2] -3.25% | [3] -12.8% | [4] 0.15% | [5] -1.6% | [6] -13.9%

CCCCCCCC(=O)NCCCC(C)Nc1cc(OC)cc2cccnc12 (stereo unspecified)
inactive: [1] 39.7% | [2] 47% | [3] 19.4% | [4] 14.9% | [5] 22% | [6] 28.1%

CCCCCCCC/C=C\CCCCCCCC(=O)NCCN(CCN)C(=O)CCCCCCC/C=C\CCCCCCCC
inactive: [1] -20.9% | [2] -18.4% | [3] -16.8% | [4] -20.6% | [5] -41.9% | [6] -23.8%

O=C(Nc1cc(Cl)ccc1Cl)Oc1ccc(Cl)cc1C(=O)c1ccccc1
inactive: [1] -45% | [2] -10.4% | [3] -37.8% | [4] -16.8% | [5] -35.4% | [6] -56.9%

O=C(O)Cn1cnc2c(=O)[nH]c(Nc3ccccc3)nc21
inactive: [1] 24.4% | [2] 9.1% | [3] 34.9% | [4] 5.35% | [5] 15.5% | [6] -17.1%

O=C(O)c1cccc(/C=N/O)c1O
inactive: [1] -16.9% | [2] -3.25% | [3] -6.45% | [4] -10.5% | [5] 7.75% | [6] 8.55%

CC[C@@]1(O)C[C@H](OC2CC(N(C)C)C(OC3CC(O)C(OC4CC(O)C(O)C(C)O4)C(C)O3)C(C)O2)c2c(cc3c(c2O)C(=O)c2c(O)ccc(O)c2C3=O)[C@H]1C(=O)OC (stereo partly specified)
inactive: [1] -25.1% | [2] -14.8% | [3] -35% | [4] 4.3% | [5] 1.95% | [6] 7.45%

Cc1ccc(O)c(C(=O)CCCC(=O)c2cc(C)ccc2O)c1
inactive: [1] -4.6% | [2] 7.9% | [3] 7.7% | [4] 12.5% | [5] -8.3% | [6] 4.35%

C#CC(N)=O
inactive: [1] -9.6% | [2] 11.4% | [3] -0.6% | [4] -20.6% | [5] -6% | [6] 4.4%

O=CSC(=Nc1ccc(Cl)cc1)NC(=O)COc1ccc(Cl)cc1
inactive: [1] 5.05% | [2] -21.4% | [3] 58.9% | [4] -22.4% | [5] 33.3% | [6] 12.3%

COc1ccc(-c2cc(-c3ccccc3)c(C#N)c(=O)n2C2OC(CO)C(O)C(O)C2O)cc1 (stereo unspecified)
inactive: [1] -8.2% | [2] 11.6% | [3] 2.45% | [4] 12.8% | [5] -5.6% | [6] -2.05%

C=CC1=C(C)C2=NC1=CC1=NC(=CC3=C(C)C4=C(O)C(C(=O)OC)C(=C5NC(=C2)C(C)C5CCC(=O)OC/C=C(\C)CCCC(C)CCCC(C)CCCC(C)C)C4=N3)C(CC)=C1C (stereo unspecified)
inactive: [1] -17.7% | [2] -33.4% | [3] -49.8% | [4] 3.4% | [5] -29.1% | [6] -20.9%

OC(Cc1cccc(=S)[nH]1)(c1ccccc1)c1ccccc1
inactive: [1] -7.35% | [2] -7.25% | [3] -9.25% | [4] -37.9% | [5] -1.8% | [6] -26.3%

COc1cccc(NC(=O)CC(=O)N2N=C(N(CCC#N)c3ccc(Cl)cc3)CC2c2ccccc2)c1 (stereo unspecified)
inactive: [1] 19.1% | [2] -4.2% | [3] 19.1% | [4] 8.9% | [5] -0.15% | [6] -0.75%

S=c1nc[nH]c2c1CNC2
inactive: [1] -8.2% | [2] 10.9% | [3] -5.4% | [4] 1.7% | [5] 5.25% | [6] -6.15%

COc1ccc2c(c1)CC/C(=C\c1ccccn1)C2=O
inactive: [1] 41.5% | [2] 33.5% | [3] 16.8% | [4] 24.4% | [5] 19.5% | [6] 14.4%

Oc1c(N=Nc2ccccc2)c2ccccc2c2ccc3ccccc3c12
inactive: [1] -23.3% | [2] -13.7% | [3] -7.6% | [4] -15.9% | [5] -8.2% | [6] 6.85%

COC(=O)c1ccccc1NC(=O)Nc1ccc(SC)cc1
inactive: [1] -2% | [2] 24.4% | [3] 19.6% | [4] -8.65% | [5] 31.2% | [6] 14.3%

Nc1ccn(CCO)c(=O)n1
inactive: [1] -3.95% | [2] 2.05% | [3] -23.2% | [4] -0.8% | [5] -5.3% | [6] -7.95%

Clc1c(-c2ccccc2)oc2nc3ccccc3nc12
inactive: [1] 13.9% | [2] 6.85% | [3] 13.6% | [4] 21.6% | [5] -1.55% | [6] 26.2%

CC(NC(=O)c1cnc2ccccc2n1)C(=O)O (stereo unspecified)
inactive: [1] -19.4% | [2] -24.4% | [3] -29.8% | [4] -16.4% | [5] 4.05% | [6] -24.8%

OCCCOc1ccc2ccccc2c1
inactive: [1] 21.4% | [2] 10.2% | [3] 28.4% | [4] 3.95% | [5] -7.25% | [6] 9.85%

COc1ccc(-c2c3c(nc4nc(SCC(=O)c5ccc(Br)cc5)nc(N)c24)CCCC3)cc1OC
inactive: [1] 0.05% | [2] -17.2% | [3] -27.9% | [4] -0.55% | [5] -16.6% | [6] 9.65%

CCOC(=S)SC1OC(COC(C)=O)C(OC(C)=O)C(OC(C)=O)C1OC(C)=O (stereo unspecified)
inactive: [1] 57.5% | [2] 11.4% | [3] 55.2% | [4] 45.8% | [5] 17.2% | [6] 10.7%

COc1nc(N)c([N+](=O)[O-])c(OC)n1
inactive: [1] -11.9% | [2] -14.8% | [3] -2.7% | [4] -28.2% | [5] -9.85% | [6] -19.4%

CC(=O)c1cccc(NC(=O)/C(=N\NC(=S)NN)C2C(=O)Nc3ccccc3S2=O)c1 (stereo unspecified)
inactive: [1] -3.6% | [2] -42.4% | [3] -13.1% | [4] -4.15% | [5] -1.8% | [6] -10.5%

CCCNc1ncnc2[nH]ncc12
inactive: [1] -44.1% | [2] -25.9% | [3] -39.9% | [4] -23% | [5] -42.2% | [6] -32%

CCOC(=O)CN1C(=O)C(=O)N(c2ccc(OC)c3ccccc23)C1=O
inactive: [1] -46.1% | [2] -17.2% | [3] -54.7% | [4] -40% | [5] -1.3% | [6] -27.6%

O=C(O)C1CCC2SC(F)(F)C(F)(F)C2C1 (stereo unspecified)
inactive: [1] -4.05% | [2] 12.2% | [3] 2.65% | [4] 12.5% | [5] 8.55% | [6] 11.6%

COc1ccc2cc3n(c2c1)CCc1cc(OC)c(OC)cc1-3
inactive: [1] 13.6% | [2] -10.8% | [3] 5.9% | [4] 23.9% | [5] 3% | [6] 14.2%

O=c1[nH][nH]c(=O)c2nc3c(nc12)c1nc2c(=O)[nH][nH]c(=O)c2nc1c1nc2c(=O)[nH][nH]c(=O)c2nc31
inactive: [1] -1.6% | [2] 21.4% | [3] 21.1% | [4] -2.55% | [5] -11.1% | [6] 8.2%

CC(C)c1nnnn1C12CC3CC(CC(C3)C1)C2
inactive: [1] 2.75% | [2] -13.2% | [3] 1% | [4] -17.4% | [5] -3.3% | [6] 11.5%

COc1cc(NCCCCCN2C(=O)c3ccccc3C2=O)c2ncccc2c1
inactive: [1] 13.9% | [2] 13.2% | [3] 17.4% | [4] 11% | [5] 10.7% | [6] 0.1%

Cc1cccc(C(=O)NCCN(C)C)c1[N+](=O)[O-]
inactive: [1] 5.55% | [2] -20.9% | [3] 1.2% | [4] 14.9% | [5] -16.4% | [6] 3.35%
